# Experimental data published in PubChem BioAssay (NCI).
# Several values for one entry are separate records, joined by “and”; a condition that tells them apart may be missing. Identical values can stand only once. About 79,000 compounds went through this panel and 15% of them were active in at least one assay; those are over-represented in the sample as a whole. Unmarked numbers belong to inactive results. Activity calls are given as the source filed them. No stated cut-off is given here; in the data, active means growth inhibition above about 70%; inactive means the rest.
# What was measured:
# [1] = NCI Yeast Anticancer Drug Screen. Data for the rad52 strain (AID 147);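 further: 0% = growth of vehicle-treated control cultures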; details: S. cerevisiae rad52 mutant growth inhibition, hits give high values
# Summary of the method: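 Yeast strain carrying a DNA damage repair alteration was exposed to test compounds. Growth inhibition was measured relative to vehicle-treated controls.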
# [2] = NCI Yeast Anticancer Drug Screen. Data for the wt1 strain (AID 149);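 further: 0% = growth of vehicle-treated wt1 cultures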; details: S. cerevisiae wt1 strain (SPY 50644) growth inhibition, hits give high values
# Summary of the method: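 Growth inhibition read against vehicle controls after compound exposure of the wt1 yeast strain.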
# [3] = NCI Yeast Anticancer Drug Screen. Data for the rad50EPP+ strain (AID 151);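 further: 0% = growth of vehicle-treated control cultures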; details: S. cerevisiae rad50 mutant strain, hits give high values
# Summary of the method: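 Yeast strain carrying rad50 alteration (rad50EPP+) exposed to compounds; growth inhibition measured relative to vehicle-treated controls.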
# [4] = NCI Yeast Anticancer Drug Screen. Data for the mgt1 strain (AID 153); details: S. cerevisiae mgt1 mutant growth inhibition, hits give high values
# Summary of the method: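 Yeast mgt1 strain (DNA repair/cell-cycle alteration panel) exposed to compounds; growth inhibition measured relative to vehicle-treated controls.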
# [5] = NCI Yeast Anticancer Drug Screen. Data for the rad50 strain (AID 155);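 further: 0% = growth of vehicle-only cultures of the same strain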; details: S. cerevisiae rad50 strain growth inhibition, hits give high values
# Summary of the method: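 Readout: growth inhibition relative to vehicle-treated cultures. Compound exposure was carried out in a genetically defined yeast strain deficient in DNA damage repair.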
# [6] = NCI Yeast Anticancer Drug Screen. Data for the mec2-1 strain (AID 157); details: S. cerevisiae mec2-1 strain, hits give high values
# Summary of the method: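 mec2-1 yeast strain, carrying an alteration in DNA damage repair or cell cycle control, was exposed to compounds; growth inhibition was measured relative to vehicle-treated controls.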
# [7] = NCI Yeast Anticancer Drug Screen. Data for the rad14 strain (AID 159);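 further: 0% = growth of vehicle-treated control cultures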; details: S. cerevisiae rad14 strain growth inhibition, hits give high values
# Summary of the method: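 Growth inhibition vs vehicle controls; genetically altered yeast strain (DNA damage repair defect) treated with test compounds.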
# [8] = NCI Yeast Anticancer Drug Screen. Data for the sgs1 mgt1 strain (AID 161);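 further: 0% = growth of cultures given vehicle only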; details: S. cerevisiae sgs1 mgt1 strain, hits give high values
# Summary of the method: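 Compounds are added to genetically altered yeast, and growth is compared with cultures given vehicle alone to give percent inhibition.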
# [9] = NCI Yeast Anticancer Drug Screen. Data for the CLN2oe strain (AID 163);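 further: 0% = growth of vehicle-only control cultures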; details: S. cerevisiae CLN2oe strain, hits give high values
# Summary of the method: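 Yeast cells carrying a defined cell-cycle control alteration were exposed to test compounds. Growth inhibition was scored against vehicle-treated control cultures.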
# [10] = NCI Yeast Anticancer Drug Screen. Data for the cln2 rad14 strain (AID 165);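 further: 0% = growth equal to vehicle treated cultures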; details: S. cerevisiae cln2 rad14 strain, hits give high values
# Summary of the method: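 Yeast carrying cln2 and rad14 alterations (cell cycle control and DNA damage repair) were exposed to compounds. Growth inhibition was measured against vehicle-treated controls.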
# [11] = NCI Yeast Anticancer Drug Screen. Data for the bub3 strain (AID 167); details: S. cerevisiae bub3 mutant strain, hits give high values
# Summary of the method: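 Readout: yeast growth inhibition, expressed relative to vehicle-only wells. The test organism is a mutant strain from a panel with lesions in DNA repair or checkpoint genes.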
# [12] = NCI Yeast Anticancer Drug Screen. Data for the wt2 strain (AID 169);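 further: 0% = growth of vehicle-treated yeast cultures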; details: S. cerevisiae wt2 strain growth inhibition, hits give high values
# Summary of the method: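 Yeast cells were exposed to test compounds, and growth inhibition was measured relative to vehicle-treated controls.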
# [13] = NCI Yeast Anticancer Drug Screen. Data for the mlh1 strain (AID 171);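 further: 0% = growth of vehicle-treated control cultures of the same strain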; details: S. cerevisiae mlh1 strain growth inhibition, hits give high values
# Summary of the method: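 Yeast carrying a defined genetic alteration in DNA damage repair or cell cycle control were exposed to test compounds. Growth inhibition was measured relative to vehicle-treated controls.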
# [14] = NCI Yeast Anticancer Drug Screen. Data for the sgs1 strain (AID 173);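 further: 0% = growth of vehicle-only control cultures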; details: S. cerevisiae sgs1 mutant, hits give high values
# Summary of the method: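 Yeast mutant strains carrying defined defects in DNA damage repair or cell cycle control were exposed to test compounds. Growth inhibition was scored against vehicle-treated controls.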
# [15] = NCI Yeast Anticancer Drug Screen. Data for the mlh1 rad18 strain (AID 175); details: S. cerevisiae mlh1 rad18 strain growth inhibition, hits give high values
# Summary of the method: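 Growth inhibition of the yeast strain was measured after compound exposure and expressed relative to vehicle-treated controls. The strain carries defined defects in DNA damage repair.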
# [16] = NCI Yeast Anticancer Drug Screen. Data for the rad18 strain (AID 177); details: S. cerevisiae rad18 mutant growth inhibition, hits give high values
# Summary of the method: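 Yeast carrying a defined DNA damage repair alteration were exposed to compounds. Growth inhibition was expressed relative to vehicle-treated controls.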
# [17] = at 5.0 µM (retest, dose inferred, filed as 0.5)
# [18] = at 50.0 µM (retest, dose inferred, filed as 5.0)
structure (smiles),measurement,setting,value
Oc1ccc(Cl)cc1Cc1ccccc1,growth inhibition,[1]; at 1.2 µM,-21%
same,growth inhibition,[1]; at 3.7 µM,4%
same,growth inhibition,[1]; at 11.0 µM,70% (active)
same,growth inhibition,[1]; at 33.0 µM,98% (active)
same,growth inhibition,[1]; at 100.0 µM,98% (active)
same,growth inhibition,[2]; at 1.2 µM,-41%
same,growth inhibition,[2]; at 3.7 µM,-11%
same,growth inhibition,[2]; at 11.0 µM,60%
same,growth inhibition,[2]; at 33.0 µM,99% (active)
same,growth inhibition,[2]; at 100.0 µM,99% (active)
same,growth inhibition,[3]; at 1.2 µM,-52%
same,growth inhibition,[3]; at 3.7 µM,-15%
same,growth inhibition,[3]; at 11.0 µM,28%
same,growth inhibition,[3]; at 33.0 µM,95% (active)
same,growth inhibition,[3]; at 100.0 µM,97% (active)
same,growth inhibition,[4]; at 1.2 µM,11%
same,growth inhibition,[4]; at 3.7 µM,-2%
same,growth inhibition,[4]; at 11.0 µM,85% (active)
same,growth inhibition,[4]; at 33.0 µM,98% (active)
same,growth inhibition,[4]; at 100.0 µM,99% (active)
same,growth inhibition,[5]; at 1.2 µM,-46%
same,growth inhibition,[5]; at 3.7 µM,-43%
same,growth inhibition,[5]; [17],58%
same,growth inhibition,[5]; at 11.0 µM,54%
same,growth inhibition,[5]; at 33.0 µM,98% (active)
same,growth inhibition,[5]; [18],86% (active)
same,growth inhibition,[5]; at 50.0 µM,92% (active)
same,growth inhibition,[5]; at 100.0 µM,98% (active)
same,growth inhibition,[6]; at 1.2 µM,-40%
same,growth inhibition,[6]; at 3.7 µM,5%
same,growth inhibition,[6]; [17],54%
same,growth inhibition,[6]; at 11.0 µM,77% (active)
same,growth inhibition,[6]; at 33.0 µM,84% (active)
same,growth inhibition,[6]; [18],83% (active)
same,growth inhibition,[6]; at 50.0 µM,93.7% (active)
same,growth inhibition,[6]; at 100.0 µM,99% (active)
same,growth inhibition,[7]; at 1.2 µM,-23%
same,growth inhibition,[7]; at 3.7 µM,-23%
same,growth inhibition,[7]; at 11.0 µM,54%
same,growth inhibition,[7]; at 33.0 µM,99% (active)
same,growth inhibition,[7]; at 100.0 µM,99% (active)
same,growth inhibition,[8]; [17],-5%
same,growth inhibition,[8]; [18],44%
same,growth inhibition,[8]; at 50.0 µM,94.4% (active)
same,growth inhibition,[9]; at 1.2 µM,-11%
same,growth inhibition,[9]; at 3.7 µM,-30%
same,growth inhibition,[9]; at 11.0 µM,71% (active)
same,growth inhibition,[9]; at 33.0 µM,99% (active)
same,growth inhibition,[9]; at 100.0 µM,99% (active)
same,growth inhibition,[10]; [17],41%
same,growth inhibition,[10]; [18],99% (active)
same,growth inhibition,[10]; at 50.0 µM,92.9% (active)
same,growth inhibition,[11]; at 1.2 µM,-52%
same,growth inhibition,[11]; at 3.7 µM,-18%
same,growth inhibition,[11]; [17],36%
same,growth inhibition,[11]; at 11.0 µM,70% (active)
same,growth inhibition,[11]; at 33.0 µM,100% (active)
same,growth inhibition,[11]; [18],99% (active)
same,growth inhibition,[11]; at 50.0 µM,92.5% (active)
same,growth inhibition,[11]; at 100.0 µM,100% (active)
same,growth inhibition,[12]; at 1.2 µM,-53%
same,growth inhibition,[12]; at 3.7 µM,-16%
same,growth inhibition,[12]; at 11.0 µM,54%
same,growth inhibition,[12]; at 33.0 µM,98% (active)
same,growth inhibition,[12]; at 100.0 µM,98% (active)
same,growth inhibition,[13]; at 1.2 µM,12%
same,growth inhibition,[13]; at 3.7 µM,-9%
same,growth inhibition,[13]; at 11.0 µM,69%
same,growth inhibition,[13]; at 33.0 µM,99% (active)
same,growth inhibition,[13]; at 100.0 µM,99% (active)
same,growth inhibition,[14]; at 1.2 µM,-23%
same,growth inhibition,[14]; at 3.7 µM,-17%
same,growth inhibition,[14]; at 11.0 µM,66%
same,growth inhibition,[14]; at 33.0 µM,98% (active)
same,growth inhibition,[14]; at 100.0 µM,99% (active)
same,growth inhibition,[15]; [17],29%
same,growth inhibition,[15]; [18],70% (active)
same,growth inhibition,[15]; at 50.0 µM,93% (active)
same,growth inhibition,[16]; at 1.2 µM,-71%
same,growth inhibition,[16]; at 3.7 µM,-30%
same,growth inhibition,[16]; at 11.0 µM,54%
same,growth inhibition,[16]; at 33.0 µM,95% (active)
same,growth inhibition,[16]; at 100.0 µM,97% (active)
O=S(=O)(O)/C(=C\c1ccccc1)c1ccccc1 (tested in a mixture with another compound),growth inhibition,[1]; at 1.2 µM,-3%
same,growth inhibition,[1]; at 3.7 µM,-2%
same,growth inhibition,[1]; at 11.0 µM,-6%
same,growth inhibition,[1]; at 33.0 µM,-5%
same,growth inhibition,[1]; at 100.0 µM,-8%
same,growth inhibition,[2]; at 1.2 µM,1%
same,growth inhibition,[2]; at 3.7 µM,0%
same,growth inhibition,[2]; at 11.0 µM,1%
same,growth inhibition,[2]; at 33.0 µM,0%
same,growth inhibition,[2]; at 100.0 µM,-1%
same,growth inhibition,[3]; at 1.2 µM,-3%
same,growth inhibition,[3]; at 3.7 µM,-2%
same,growth inhibition,[3]; at 11.0 µM,-3%
same,growth inhibition,[3]; at 33.0 µM,-3%
same,growth inhibition,[3]; at 100.0 µM,3%
same,growth inhibition,[4]; at 1.2 µM,0%
same,growth inhibition,[4]; at 3.7 µM,-1%
same,growth inhibition,[4]; at 11.0 µM,-1%
same,growth inhibition,[4]; at 33.0 µM,-2%
same,growth inhibition,[4]; at 100.0 µM,-2%
same,growth inhibition,[5]; at 1.2 µM,0%
same,growth inhibition,[5]; at 3.7 µM,-5%
same,growth inhibition,[5]; [17],15%
same,growth inhibition,[5]; at 11.0 µM,1%
same,growth inhibition,[5]; at 33.0 µM,-5%
same,growth inhibition,[5]; [18],15%
same,growth inhibition,[5]; at 50.0 µM,-10.3% and -8% and 14.8%
same,growth inhibition,[5]; at 100.0 µM,-4%
same,growth inhibition,[6]; at 1.2 µM,-3%
same,growth inhibition,[6]; at 3.7 µM,-2%
same,growth inhibition,[6]; [17],24%
same,growth inhibition,[6]; at 11.0 µM,-3%
same,growth inhibition,[6]; at 33.0 µM,-2%
same,growth inhibition,[6]; [18],24%
same,growth inhibition,[6]; at 50.0 µM,2.1% and -4.7% and -21.4%
same,growth inhibition,[6]; at 100.0 µM,10%
same,growth inhibition,[7]; at 1.2 µM,0%
same,growth inhibition,[7]; at 3.7 µM,0%
same,growth inhibition,[7]; at 11.0 µM,2%
same,growth inhibition,[7]; at 33.0 µM,-7%
same,growth inhibition,[7]; at 100.0 µM,3%
same,growth inhibition,[8]; [17],12%
same,growth inhibition,[8]; [18],3%
same,growth inhibition,[8]; at 50.0 µM,-28.2% and -11.8% and -14.2%
same,growth inhibition,[9]; at 1.2 µM,-3%
same,growth inhibition,[9]; at 3.7 µM,-1%
same,growth inhibition,[9]; at 11.0 µM,-5%
same,growth inhibition,[9]; at 33.0 µM,-7%
same,growth inhibition,[9]; at 100.0 µM,2%
same,growth inhibition,[10]; [17],55%
same,growth inhibition,[10]; [18],23%
same,growth inhibition,[10]; at 50.0 µM,28.4% and 15.9% and 9.35%
same,growth inhibition,[11]; at 1.2 µM,-11%
same,growth inhibition,[11]; at 3.7 µM,-6%
same,growth inhibition,[11]; [17],97% (active)
same,growth inhibition,[11]; at 11.0 µM,-30%
same,growth inhibition,[11]; at 33.0 µM,19%
same,growth inhibition,[11]; [18],95% (active)
same,growth inhibition,[11]; at 50.0 µM,-19.1% and -0.25% and 3.5%
same,growth inhibition,[11]; at 100.0 µM,1%
same,growth inhibition,[12]; at 1.2 µM,-2%
same,growth inhibition,[12]; at 3.7 µM,0%
same,growth inhibition,[12]; at 11.0 µM,-4%
same,growth inhibition,[12]; at 33.0 µM,-2%
same,growth inhibition,[12]; at 100.0 µM,-2%
same,growth inhibition,[13]; at 1.2 µM,0%
same,growth inhibition,[13]; at 3.7 µM,2%
same,growth inhibition,[13]; at 11.0 µM,1%
same,growth inhibition,[13]; at 33.0 µM,-22%
same,growth inhibition,[13]; at 100.0 µM,10%
same,growth inhibition,[14]; at 1.2 µM,0%
same,growth inhibition,[14]; at 3.7 µM,-1%
same,growth inhibition,[14]; at 11.0 µM,-2%
same,growth inhibition,[14]; at 33.0 µM,-5%
same,growth inhibition,[14]; at 100.0 µM,-4%
same,growth inhibition,[15]; [17],39%
same,growth inhibition,[15]; [18],4%
same,growth inhibition,[15]; at 50.0 µM,8.8% and -6.15% and -15.1%
same,growth inhibition,[16]; at 1.2 µM,-2%
same,growth inhibition,[16]; at 3.7 µM,2%
same,growth inhibition,[16]; at 11.0 µM,5%
same,growth inhibition,[16]; at 33.0 µM,-5%
same,growth inhibition,[16]; at 100.0 µM,-11%
